# Reference: PubChem BioAssay (NCATS)
# A number with no mark means an inactive call. Inconclusive results are not listed. Entries that show only a call come without a potency. The source made the active and inactive calls. Unless noted, the call rests on the fitted dose curve; in most records, active means well fitted curve in the direction sought with a large enough effect; inconclusive means small, poorly fitted or top-dose-only effect, or another doubt; inactive means no such curve, though single readings can be large; an effect the other way counts as inactive or inconclusive.
# Key:
# [1] = molecular target: ATP-dependent 6-phosphofructokinase (Trypanosoma brucei brucei) (UniProt O15648); assay: qHTS Assay to Find Inhibitors of T. brucei phosphofructokinase: hit validation (AID 492961);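 further: luminescence reports ADP formed as PFK phosphorylates fructose-6-phosphate with ATP; series mostly up to about 51 µM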
# How it was run: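 In this biochemical qHTS validation, titrated compounds were tested against 1.25 nM PFK with 0.1 mM ATP and 0.5 mM F6P. Percent activity came from controls lacking or containing enzyme.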
# [2] = molecular target: Ubiquitin carboxyl-terminal hydrolase 1 (Homo sapiens) (UniProt O94782); assay: Inhibitors of USP1/UAF1: Pilot qHTS (AID 504865); further: nearly all actives have a fitted effect of over 35% in size; further: potency means the concentration at half of the fitted maximal effect
# How it was run: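 USP1/UAF1 complex (1nM) preincubated with compound 15 min at room temperature, then Ub-Rho substrate (150nM final) added. Fluorescence read kinetically at 480/540 nm, 6 reads every 60 seconds. Buffer: 50mM HEPES pH 7.8, 0.5mM EDTA, 0.1 mg/ml BSA, 1mM TCEP, 0.01% Tween-20.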
# [3] = molecular target: Estrogen receptor (Homo sapiens) (UniProt P03372); assay: qHTS assay for small molecule antagonists of estrogen receptor alpha signaling (AID 588513; active means well fitted curve in the direction sought with a large enough effect in the signal ratio, with a control signal flat, not every such curve was filed as active; the % refers to the signal ratio)
# How it was run: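 ER-alpha-UAS-bla GripTite HEK 293 cells in medium with 2% charcoal/dextran-treated FBS were preincubated 4 h at 37 C, dosed with compound (1:2 titration), stimulated with 0.5nM 17-beta-estradiol for 18 h, then read by CCF4 beta-lactamase fluorescence.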
# [4] = molecular target: Estrogen receptor (Homo sapiens) (UniProt P03372); assay: qHTS assay for small molecule agonists of estrogen receptor alpha signaling (AID 588514; calls by dose curve; further: nearly all actives have a fitted effect of over 70% in size)
# How it was run: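 Efficacy is expressed against 20 nM 17-beta-estradiol (100%) and DMSO basal (0%); EC50 from Hill equation. Assay: beta-lactamase reporter in ER-alpha-UAS-bla HEK 293 cells, 18 h compound incubation, CCF4 detection.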
# [5] = molecular target: DNA dC->dU-editing enzyme APOBEC-3G (Homo sapiens) (UniProt Q9HC16); assay: qHTS for inhibitors of Vif-A3G interactions: Validation (AID 588379)
# How it was run: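 Yellow fluorescence (Ex 488, Em 500-530) of Vif-coexpressing HeLa A3G-eYFP cells, scanned by Acumen cytometer, reports blocked A3G degradation. Cells plated at 700/well overnight at 37 deg C before compound addition, then a further overnight compound incubation at 37 deg C.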
# [6] = molecular target: Androgen receptor (Homo sapiens) (UniProt P10275); assay: qHTS assay for small molecule antagonists of androgen receptor signaling (AID 588516; active means well fitted curve in the direction sought with a large enough effect in the signal ratio, with a control signal flat, not every such curve was filed as active; the % refers to the signal ratio)
# How it was run: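 AR-UAS-bla-GripTite HEK 293 cells (2000/well, 5 h at 37 C) received compound titrations, then R1881 at 10 nM final; after 16 h at 37 C, CCF4 dye 2 h RT, beta-lactamase fluorescence read; IC50 from Hill fits.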
# [7] = molecular target: Androgen receptor (Homo sapiens) (UniProt P10275); assay: qHTS assay for small molecule agonists of androgen receptor signaling (AID 588515; active means well fitted curve in the direction sought with a large enough effect in the signal ratio, with a control signal flat; the % refers to the signal ratio); conditions: AR-UAS-bla HEK293, beta-lactamase ratio, agonist 16 h; hits give high values
# How it was run: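 Stimulation of an AR-responsive β-lactamase reporter in GripTite HEK293 cells was measured after 16 h compound exposure at 37 °C, via CCF4 fluorescence after 2 h RT. EC50 from Hill fits, normalized to R1881 at 30 nM.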
# [8] = molecular target: Bile acid receptor (Homo sapiens) (UniProt Q96RI1); assay: qHTS assay for small molecule antagonists of farnesoid X receptor signaling (AID 588526; calls by dose curve)
# How it was run: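 Beta-lactamase reporter antagonist mode: HEK293T FXR-UAS-bla cells, titrated compound, CDCA stimulation, 16 h 37 C, CCF4 dye 2 h RT. Data normalized to CDCA 50 uM and DMSO; Hill-fit IC50.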
# Chain of ATP-dependent 6-phosphofructokinase (Trypanosoma brucei brucei) (O15648 whole entry, looked up): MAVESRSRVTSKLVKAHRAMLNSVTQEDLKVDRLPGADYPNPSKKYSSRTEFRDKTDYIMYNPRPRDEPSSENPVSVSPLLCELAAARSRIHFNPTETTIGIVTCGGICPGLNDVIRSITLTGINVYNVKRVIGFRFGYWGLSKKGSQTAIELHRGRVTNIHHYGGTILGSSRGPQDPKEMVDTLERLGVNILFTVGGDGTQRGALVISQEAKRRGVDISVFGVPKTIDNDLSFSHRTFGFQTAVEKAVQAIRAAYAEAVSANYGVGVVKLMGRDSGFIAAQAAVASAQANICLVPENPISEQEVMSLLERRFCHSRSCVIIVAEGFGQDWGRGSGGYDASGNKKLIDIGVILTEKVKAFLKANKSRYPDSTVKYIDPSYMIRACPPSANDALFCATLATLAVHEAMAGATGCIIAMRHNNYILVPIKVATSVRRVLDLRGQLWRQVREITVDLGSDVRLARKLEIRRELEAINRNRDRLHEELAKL
# Chain of Bile acid receptor (Homo sapiens) (Q96RI1 whole entry, looked up): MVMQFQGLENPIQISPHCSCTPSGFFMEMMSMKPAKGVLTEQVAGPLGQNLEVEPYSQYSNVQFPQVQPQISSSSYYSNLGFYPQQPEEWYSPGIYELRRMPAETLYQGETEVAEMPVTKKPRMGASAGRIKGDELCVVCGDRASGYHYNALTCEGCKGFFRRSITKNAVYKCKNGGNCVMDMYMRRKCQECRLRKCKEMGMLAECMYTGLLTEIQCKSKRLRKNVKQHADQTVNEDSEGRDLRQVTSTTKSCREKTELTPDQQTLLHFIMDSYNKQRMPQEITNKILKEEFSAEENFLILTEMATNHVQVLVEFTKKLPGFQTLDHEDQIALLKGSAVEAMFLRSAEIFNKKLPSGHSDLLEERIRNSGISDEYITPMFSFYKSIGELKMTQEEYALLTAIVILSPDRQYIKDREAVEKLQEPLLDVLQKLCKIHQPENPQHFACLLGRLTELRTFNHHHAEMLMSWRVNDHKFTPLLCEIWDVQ
# Chain of Estrogen receptor (Homo sapiens) (P03372 whole entry, looked up): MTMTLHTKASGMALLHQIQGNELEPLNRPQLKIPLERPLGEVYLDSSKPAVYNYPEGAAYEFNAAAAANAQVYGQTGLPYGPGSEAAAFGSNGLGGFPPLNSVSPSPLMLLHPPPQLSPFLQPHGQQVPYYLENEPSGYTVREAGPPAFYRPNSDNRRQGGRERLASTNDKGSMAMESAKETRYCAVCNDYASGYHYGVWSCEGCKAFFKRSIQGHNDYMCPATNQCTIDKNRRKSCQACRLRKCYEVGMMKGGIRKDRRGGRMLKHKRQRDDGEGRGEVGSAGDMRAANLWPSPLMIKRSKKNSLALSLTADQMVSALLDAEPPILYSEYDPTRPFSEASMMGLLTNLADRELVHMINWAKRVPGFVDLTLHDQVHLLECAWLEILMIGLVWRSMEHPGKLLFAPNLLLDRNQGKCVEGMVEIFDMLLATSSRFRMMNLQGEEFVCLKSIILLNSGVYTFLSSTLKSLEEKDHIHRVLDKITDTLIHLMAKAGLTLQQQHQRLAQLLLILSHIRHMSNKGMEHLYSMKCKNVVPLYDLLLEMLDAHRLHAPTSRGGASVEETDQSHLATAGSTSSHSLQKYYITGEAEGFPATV
# Chain of DNA dC->dU-editing enzyme APOBEC-3G (Homo sapiens) (Q9HC16 whole entry, looked up): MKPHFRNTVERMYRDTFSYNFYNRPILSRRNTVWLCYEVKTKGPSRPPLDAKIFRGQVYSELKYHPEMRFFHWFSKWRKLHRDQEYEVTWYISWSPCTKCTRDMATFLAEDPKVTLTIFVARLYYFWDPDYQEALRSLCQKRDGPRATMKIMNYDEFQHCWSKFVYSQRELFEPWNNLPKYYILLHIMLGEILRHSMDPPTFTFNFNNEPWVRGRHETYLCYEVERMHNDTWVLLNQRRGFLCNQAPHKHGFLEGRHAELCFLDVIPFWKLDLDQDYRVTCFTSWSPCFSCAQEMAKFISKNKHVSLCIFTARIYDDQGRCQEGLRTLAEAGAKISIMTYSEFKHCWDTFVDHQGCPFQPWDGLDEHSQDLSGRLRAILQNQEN
# Chain of Ubiquitin carboxyl-terminal hydrolase 1 (Homo sapiens) (O94782 whole entry, looked up): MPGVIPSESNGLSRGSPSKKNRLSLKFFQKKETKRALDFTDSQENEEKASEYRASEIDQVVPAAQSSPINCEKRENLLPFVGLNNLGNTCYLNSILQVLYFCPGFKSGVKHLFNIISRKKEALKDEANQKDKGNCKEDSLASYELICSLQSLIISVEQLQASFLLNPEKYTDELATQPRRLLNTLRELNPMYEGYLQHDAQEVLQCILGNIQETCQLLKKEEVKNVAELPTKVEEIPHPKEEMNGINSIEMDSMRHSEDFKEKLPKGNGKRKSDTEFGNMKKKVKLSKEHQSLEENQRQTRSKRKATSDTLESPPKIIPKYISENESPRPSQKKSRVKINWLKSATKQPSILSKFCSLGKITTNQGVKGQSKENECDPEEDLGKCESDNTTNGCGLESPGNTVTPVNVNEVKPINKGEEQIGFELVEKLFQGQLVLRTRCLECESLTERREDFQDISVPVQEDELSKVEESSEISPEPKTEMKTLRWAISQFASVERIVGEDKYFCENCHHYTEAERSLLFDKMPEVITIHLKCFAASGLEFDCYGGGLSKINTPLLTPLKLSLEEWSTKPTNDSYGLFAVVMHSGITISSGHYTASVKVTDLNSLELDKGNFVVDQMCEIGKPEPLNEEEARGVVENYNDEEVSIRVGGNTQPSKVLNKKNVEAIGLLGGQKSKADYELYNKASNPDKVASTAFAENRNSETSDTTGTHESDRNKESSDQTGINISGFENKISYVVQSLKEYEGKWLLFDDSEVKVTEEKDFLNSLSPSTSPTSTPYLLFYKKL
# Chain of Androgen receptor (Homo sapiens) (P10275 whole entry, looked up): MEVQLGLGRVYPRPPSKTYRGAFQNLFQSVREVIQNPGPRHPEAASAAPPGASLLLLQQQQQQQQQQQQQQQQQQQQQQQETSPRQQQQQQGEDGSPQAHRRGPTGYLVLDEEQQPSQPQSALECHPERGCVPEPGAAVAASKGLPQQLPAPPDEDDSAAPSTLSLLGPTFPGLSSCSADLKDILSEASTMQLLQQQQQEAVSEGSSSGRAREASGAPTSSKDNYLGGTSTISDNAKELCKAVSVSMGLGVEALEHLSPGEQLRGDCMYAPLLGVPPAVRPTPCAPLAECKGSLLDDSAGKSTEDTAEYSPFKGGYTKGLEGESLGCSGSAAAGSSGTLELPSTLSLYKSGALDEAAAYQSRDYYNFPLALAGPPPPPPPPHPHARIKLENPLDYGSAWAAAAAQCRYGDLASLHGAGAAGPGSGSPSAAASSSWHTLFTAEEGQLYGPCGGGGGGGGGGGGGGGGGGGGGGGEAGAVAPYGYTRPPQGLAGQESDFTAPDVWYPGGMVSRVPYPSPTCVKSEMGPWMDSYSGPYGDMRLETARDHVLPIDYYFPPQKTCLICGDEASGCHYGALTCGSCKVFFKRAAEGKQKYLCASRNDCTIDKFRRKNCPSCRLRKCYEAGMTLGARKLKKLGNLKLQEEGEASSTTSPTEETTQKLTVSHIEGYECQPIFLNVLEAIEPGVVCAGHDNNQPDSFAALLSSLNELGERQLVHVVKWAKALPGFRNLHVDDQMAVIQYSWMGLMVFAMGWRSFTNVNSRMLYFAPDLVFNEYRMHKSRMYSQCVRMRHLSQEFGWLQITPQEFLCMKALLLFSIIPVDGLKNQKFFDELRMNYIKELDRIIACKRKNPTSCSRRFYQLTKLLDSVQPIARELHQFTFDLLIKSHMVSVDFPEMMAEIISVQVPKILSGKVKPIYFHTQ
structure (smiles),measurement,setting,value
CCN(CC)CCOC(=O)C(c1ccccc1)c1ccccc1,outcome,[1],inactive
same,Potency,[2],inactive
CCCCC1(COC(=O)CCC(=O)O)C(=O)N(c2ccccc2)N(c2ccccc2)C1=O,outcome,[1],inactive
same,Potency,[2],inactive
Cc1cc(C)c(NC(=O)CN(CC(=O)O)CC(=O)O)c(C)c1Br,outcome,[1],inactive
same,Potency,[2],inactive
CC(O)CCCCn1c(=O)c2c(ncn2C)n(C)c1=O (stereo not drawn),outcome,[1],inactive
same,Potency,[2],inactive
CN1CCCN=C1COC(=O)C(O)(c1ccccc1)C1CCCCC1 (stereo not drawn),outcome,[1],inactive
same,Potency,[2],inactive
COc1ccc2cc(CCC(C)=O)ccc2c1,outcome,[1],inactive
same,Potency,[2],inactive
NS(=O)(=O)c1ccc(NC(=O)CCC(=O)O)cc1,outcome,[1],inactive
same,Potency,[2],inactive
O=C(NCN1CCOCC1)c1cnccn1,outcome,[1],inactive
same,Potency,[2],inactive
Nc1c2c(nc3c1CCC3)CCCC2,outcome,[1],inactive
same,Potency,[2],inactive
CC1CCN(CCCC(=O)c2ccc(F)cc2)CC1,outcome,[1],inactive
same,Potency,[2],inactive
OCC(O)CS (stereo not drawn),outcome,[1],inactive
same,Potency,[2],inactive
CCOC(=O)c1cccnc1,outcome,[1],inactive
same,Potency,[2],inactive
NCc1ccc(S(N)(=O)=O)cc1,outcome,[1],inactive
same,Potency,[2],inactive
CN1C[C@@H]2C[C@H]1CN2c1cc2c(cc1F)c(=O)c(C(=O)O)cn2C1CC1,outcome,[1],inactive
same,Potency,[2],inactive
CCOc1cc(NC(C)=O)ccc1C(=O)OC,outcome,[1],inactive
same,Potency,[2],inactive
O=C(OOC(=O)c1ccccc1)c1ccccc1,outcome,[1],inactive
same,Potency,[2],inactive
same,outcome,[3],inactive
same,outcome,[4],inactive
C[N+](C)(C)CC[N+]1(C)Cc2c(Cl)c(Cl)c(Cl)c(Cl)c2C1,outcome,[1],inactive
same,Potency,[2],inactive
same,outcome,[5],inactive
O=C1c2ccccc2S(=O)(=O)N1CCCCN1CCN(c2ncccn2)CC1,outcome,[1],inactive
same,Potency,[2],inactive
same,outcome,[5],inactive
CC(=O)Oc1cccc(O)c1,outcome,[1],inactive
same,Potency,[2],inactive
Cc1c(C(=O)NCCO)[n+](=O)c2ccccc2n1[O-],outcome,[1],inactive
same,Potency,[2],inactive
same,outcome,[6],inactive
NNc1nnc(NN)c2ccccc12,outcome,[1],inactive
same,Potency,[2],inactive
CC(=O)N[C@@H](CC(C)C)C(=O)O,Potency,[2],inactive
c1ccc2[nH]ccc2c1,Potency,[2],inactive
Cc1c(NC(C)C)c(=O)n(-c2ccccc2)n1C,Potency,[2],inactive
NS(=O)(=O)c1ccc(C(=O)O)cc1,Potency,[2],inactive
CC1CCc2cc(F)cc3c(=O)c(C(=O)O)cn1c23 (stereo not drawn),Potency,[2],inactive
NC(=O)CCCCC1CCSS1 (stereo not drawn),outcome,[1],inactive
same,Potency,[2],inactive
OCc1ccc(Cl)cc1Cl,outcome,[1],inactive
same,Potency,[2],inactive
NS(=O)(=O)c1cc(C2(O)NC(=O)c3ccccc32)ccc1Cl (stereo not drawn),Potency,[2],inactive
CCCCCCCCCCCCCCCCCCO,outcome,[1],inactive
same,Potency,[2],inactive
same,outcome,[3],inactive
same,outcome,[4],inactive
OC(CCN1CCCC1)(c1ccccc1)C1CCCCC1 (stereo not drawn),Potency,[2],inactive
C[C@@H]1CCC[C@H](C)N1,Potency,[2],inactive
CCc1nnc(NS(=O)(=O)c2ccc(N)cc2)s1,Potency,[2],inactive
CC(C)CCCC(C)CCCC(C)CCCCC(C)CCCC(C)CCCC(C)C (stereo not drawn),Potency,[2],inactive
O=C(O)c1ccc[n+]([O-])c1,outcome,[1],inactive
same,Potency,[2],inactive
CC(=O)Nc1ccc(OCCOCCOc2ccc(NC(C)=O)cc2)cc1,Potency,[2],inactive
O=C(O)Cn1c(C(=O)Nc2nc(-c3ccccc3Cl)cs2)cc2ccccc21,outcome,[1],inactive
same,Potency,[2],79.4 µM (active)
C/C=C/C(=O)N(CC)c1ccccc1C,Potency,[2],inactive
CC(C)c1cc2c(cc1S(=O)(=O)O)[C@@]1(C)CCC[C@@](C)(C(=O)O)[C@@H]1CC2,outcome,[1],inactive
same,Potency,[2],inactive
CC(C)C[C@@H](N)C(=O)O,Potency,[2],inactive
CN(C(=O)c1c(O)c2ccccc2n(C)c1=O)c1ccccc1,outcome,[1],inactive
same,Potency,[2],inactive
same,outcome,[5],inactive
Cn1c(=O)c2c(ncn2CCO)n(C)c1=O,Potency,[2],inactive
CNCc1ccccc1,Potency,[2],inactive
CCN1CC(CCN2CCOCC2)C(c2ccccc2)(c2ccccc2)C1=O (stereo not drawn),Potency,[2],inactive
Cc1cc(NC(=O)C2=C(O)c3ccccc3S(=O)(=O)N2C)no1,Potency,[2],inactive
COC(=O)c1ccc(O)cc1,outcome,[1],inactive
same,outcome,[4],inactive
OC[C@@H](O)[C@@H](O)[C@H](O)[C@H](O)CO,outcome,[1],inactive
same,Potency,[2],inactive
same,outcome,[4],inactive
CC(C)=CCC/C(C)=C/CO,outcome,[1],inactive
same,Potency,[2],inactive
same,activation,[7],8.43%
same,outcome,[6],inactive
same,outcome,[8],inactive
Nc1ccc(S(=O)(=O)c2ccc(N)cc2)cc1,outcome,[8],inactive
Cc1c(N(C)C)c(=O)n(-c2ccccc2)n1C,outcome,[8],inactive
